Source: PubChem BioAssay (The Scripps Research Institute Molecular Screening Center)
An excerpt weighted towards active compounds, which were near 3.4% of everything screened.
GPR151 activ – activators of human GPR151, primary screen, cell-based, PathHunter beta-arrestin, luminescence. activation, % at 11.2 µM. PathHunter beta-arrestin GPR151 cells. 650,000 compounds, 1% hits; in the data active means activation above about 4.9%;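 further: 0% = median of compound wells and 100% = cells with positive control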
TEAD-YAP block – TEAD-YAP interaction inhibition, primary screen, TEAD-YAP interaction inhibitor project, luminescence, HEK-TIYL cells; 640,000 compounds, 1.4% hits; inhibition, % at 9.12 µM; TEAD-Gal4/YAP UAS-luciferase luminescence; AID 1259422, 2018; in the data active means inhibition above about 32%;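 further: 0% = median of test compound wells and 100% = reference inhibitor wells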
FBW7 activator – FBW7 E3 ligase activators, primary screen, biochemical, AlphaScreen, human. AlphaScreen FBW7–phospho-cyclin E peptide binding, activator screen. F-box/WD repeat-containing protein 7 (Homo sapiens), Q969H0. 650,000 compounds, 0.13% hits. normalized activity (activation), % at 26.1 µM; in the data active means normalized activity above about 1.9%;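 further: purified mutant Fbw7 with reduced substrate affinity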
Target sequence (Q969H0 whole entry, looked up): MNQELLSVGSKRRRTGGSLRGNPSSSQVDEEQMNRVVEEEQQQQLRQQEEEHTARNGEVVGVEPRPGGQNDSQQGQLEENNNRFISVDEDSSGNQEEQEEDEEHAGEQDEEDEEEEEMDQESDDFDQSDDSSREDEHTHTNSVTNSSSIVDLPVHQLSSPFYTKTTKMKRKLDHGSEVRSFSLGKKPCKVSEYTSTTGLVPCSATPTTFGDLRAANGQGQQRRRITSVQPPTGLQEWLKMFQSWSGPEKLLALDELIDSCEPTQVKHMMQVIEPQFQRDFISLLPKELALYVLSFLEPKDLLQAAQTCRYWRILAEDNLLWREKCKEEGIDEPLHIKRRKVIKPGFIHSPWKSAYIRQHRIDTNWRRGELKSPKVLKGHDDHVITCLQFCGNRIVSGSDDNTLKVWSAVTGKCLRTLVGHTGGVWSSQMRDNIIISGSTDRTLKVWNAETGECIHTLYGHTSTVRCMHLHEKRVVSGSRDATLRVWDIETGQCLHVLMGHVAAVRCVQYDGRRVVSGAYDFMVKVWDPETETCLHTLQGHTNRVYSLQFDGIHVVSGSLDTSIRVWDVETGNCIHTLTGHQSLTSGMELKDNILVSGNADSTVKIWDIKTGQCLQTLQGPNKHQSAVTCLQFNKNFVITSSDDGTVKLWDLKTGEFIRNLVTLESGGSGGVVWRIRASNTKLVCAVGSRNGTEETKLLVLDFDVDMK
MITF primary – MITF inhibitors, primary screen, biochemical, AlphaScreen, human. Microphthalmia-associated transcription factor (Homo sapiens), O75030. AlphaScreen MITF homodimerization, bead proximity signal. inhibition, % at 2.6 µM. 650,000 compounds, 0.91% hits; in the data active means inhibition above about 50%;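 further: 0% = vehicle wells with protein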
An asterisk follows results filed as active.

SMILES | GPR151 activ | TEAD-YAP block | FBW7 activator | MITF primary
Cc1ccc(Nc2nnc(SCC(=O)N3CCOCC3)s2)cc1 | -2 | -6 | 0 | 4
COc1cc(-c2cn[nH]c2)cc2c(=O)[nH]c([C@@H](N)Cc3cccc(F)c3)nc12 | 0 | 68* | -1 | -3
O=C(NCc1ccccc1)c1cccc(Nc2ccc(N3CCOCC3)cc2)n1 | 3 | 25 | 0 | 7
COc1cc(OC)cc(-c2cc3nc4c(c(NCCCn5ccnc5)n3n2)CCCC4)c1 | 0 | 3 | 2.4* | 6
O=C(CN1CCN(c2nc3ccccc3s2)CC1)NC1CCCC1 | -3 | -20 | 0 | 16
Cc1cc(C)c2c(N)c(C(=O)Nc3ccccc3)sc2n1 | 0 | -11 | 0 | -10
Nc1ccc2nc(-c3ccccn3)[nH]c2c1 | -7 | -22 | -2 | 34
COc1cccc(/C=C2/N=C(c3cccc4ccccc34)OC2=O)c1 | -1 | -4 | 0 | -14
OCc1ccccc1-c1cnc2c(Nc3ccc4[nH]ccc4c3)nccn12 | -5 | 93* | 0 | 13
Cc1cc(NC(=O)CCCC(=O)NCc2ccco2)no1 | 0 | -8 | 1 | 8
O=C(O)c1ccc(/C=C2/NC(=O)N(c3ccc(Cl)cc3)C2=O)cc1 | 1 | -7 | 0 | -20
CC(=O)c1cccc(NC(=O)c2oc3ccc4c(c3c2C)C(=O)CC(C)(C)O4)c1 | 0 | 52* | 0 | 1
Clc1cccc(-n2cc(-c3ccccc3)c3c(NN4CCOCC4)ncnc32)c1 | -2 | -5 | 1 | 11
OCCNc1nc(-c2ccc(N3CCOCC3)nc2)nc2c1ncn2-c1ccsc1 | 0 | 34* | 0 | -2
COc1ccc(Cl)cc1NC(=O)CN1C(=O)CC(c2ccco2)Sc2ccccc21 (configuration not stated) | -1 | 45* | 0 | -3
Cc1ccc(-c2cnc3c(Nc4ccc(O)cc4)nccn23)cc1 | 0 | 9 | 0 | 14
O=C(/C=C/c1ccc2c(c1)OCO2)OCc1nc2ccccc2s1 | 1 | -14 | 0 | -11
CCn1ncc(Cl)c1C(=O)Nc1cc(Cl)ccc1Cl | -1 | -2 | 1.9* | 4
COc1ccccc1N1CCN(Cc2cc([N+](=O)[O-])c3cccnc3c2O)CC1 | -1 | 14 | -1 | 18
Cc1sc2nc(C3CCCN(C(=O)C(C)(C)C)C3)[nH]c(=O)c2c1C (configuration not stated) | 0 | 92* | 0 | 0
Cc1ccc(Cc2cnc(NC(=O)CCCOc3ccc(Cl)cc3)s2)cc1 | 0 | 7 | 0 | 11
COc1ccc(C2CC(c3c(O)cc(C)oc3=O)=Nc3ccccc3S2)cc1O (configuration not stated) | -2 | 62* | 0 | 7
COc1ccc(-c2cc(C(F)(F)F)nc(S(=O)(=O)CCC(=O)NC(C)C)n2)cc1 | -1 | 0 | 0 | 4
OC1CCC(Nc2nc(NC3CCN(Cc4ccccc4)CC3)c3ncn(-c4ccsc4)c3n2)CC1 (configuration not stated) | 4 | 60* | 0 | -5
c1ccc(-n2cnc3c(NC4CC4)nc(Nc4ccc(N5CCOCC5)cc4)nc32)cc1 | 1 | 33* | 0 | 7
SMILES | GPR151 activ | TEAD-YAP block | FBW7 activator | MITF primary
O=C(NCc1cccs1)c1ccc(OCc2ccc3ccccc3n2)cc1 | 0 | -20 | 0 | 4
O=C(NCCc1c[nH]c2ccccc12)C1CC12CCN(Cc1ccc(O)cc1)CC2 (configuration not stated) | 0 | 0 | 0 | 8
CCC(C)NC(=O)CSc1nc(NCCc2ccc(OC)c(OC)c2)c2ccccc2n1 (configuration not stated) | -1 | -2 | 0 | -5
COc1ccc(CCNC(=O)c2cccc(NCCN3CCOCC3)n2)cc1 | -1 | 4 | 0 | -4
OCCCNc1cc(-c2cccc(C(F)(F)F)c2)nc(-c2cccnc2)n1 | 2 | 12 | 0 | 6
CN1C(C(=O)NC(C)(C)C)=CC(c2ccc(F)cc2)=NS1(=O)=O | 2 | 5 | 1 | 12
CCOc1cc(C2CC(=O)Nc3ccc4ccccc4c32)cc(Br)c1O (configuration not stated) | 1 | 36* | 0 | 2
c1ccc(-n2cnc3c(NCc4nc5ccccc5[nH]4)nc(-c4csc5ccccc45)nc32)cc1 | -1 | -10 | 6.9* | -3
Cc1nn(C)c(C)c1-c1nc(NC2CC2)c2ncn(-c3ccsc3)c2n1 | 2 | 40* | 0 | 1
COc1cc(Nc2nc(-c3c(C)noc3C)nc3c2ncn3Cc2ccc(C(F)(F)F)cc2)cc(OC)c1OC | 2 | 52* | 0 | 6
CCCS(=O)(=O)c1c(S(=O)(=O)CCC)c2ccccn2c1C(=O)c1ccc(F)cc1 | -1 | 1 | 0 | 9
O=C(Nc1ccc(Cn2ccnc2)cc1)c1cccc(-n2cc(NC(=O)C3CCc4ccccc43)cn2)c1 (configuration not stated) | -1 | 37* | 0 | -3
O=C1CCCC2=C1C(c1ccc(Br)cc1)Nc1ccc(C(=O)c3ccccc3)cc1N2 (configuration not stated) | -1 | 51* | 0 | -1
COCCN(CCOC)c1ncnc2c1c(-c1ccccc1)cn2-c1ccccc1 | -2 | -2 | 0 | -10
CCN1CC(CNC2CCN(c3cccc(NC(=O)C4CC4)c3)CC2)CC1=O (configuration not stated) | 0 | -1 | 0 | -11
O=C(Nc1ccc2sccc2c1)c1ccc(Oc2ccccc2)cc1 | 0 | -21 | 0 | 2
COc1cccc(-c2cc3nc4c(c(NCc5cccnc5)n3n2)CCC4)c1 | -1 | 42* | 0 | -1
COc1ccc(-c2nc3ncnc(NCc4cccc(C(F)(F)F)c4)c3[nH]2)cc1 | -1 | 46* | 0 | 4
Clc1ccc(CNc2ncnc3ccccc23)cc1 | 5 | 57* | 0 | 1
Cc1ccc(NC(=O)c2cc([N+](=O)[O-])ccc2O)cc1 | -10 | 76* | 0 | 26
CC1=C(C(=O)OCCc2ccccc2)C(c2cccc3ccccc23)NC(=O)N1 (configuration not stated) | 0 | -8 | 0 | 4
COc1cccc(/C=N/NC(=O)C(=O)NC(C)c2ccccc2)c1O (configuration not stated) | 2 | 10 | -2 | 50
CCCNS(=O)(=O)c1ccc(F)c(C(=O)Nc2cc(C)ccc2OC)c1 | 0 | -2 | 0 | -3
Fc1cc(-c2nc(Nc3cccc(Cn4cncn4)c3)ncc2F)cc(N2CCOCC2)c1 | 1 | 88* | 0 | 2
Cc1nc(SCC(=O)N(C(C)C)C(C)C)c2c(C)c(C)sc2n1 | 1 | 51* | 0 | -4
COc1cccc(NC(=O)c2oc3ccc4c(c3c2C)C(=O)CC(C)(C)O4)c1 | -11 | 92* | 0 | 6
Cc1ccc(N(C(C)C(=O)NCCSc2ccccc2)S(C)(=O)=O)cc1 (configuration not stated) | 2 | -18 | 0 | 7
